The list is not random: actives were taken first. Their share in the collection is about 7.1%.
MCF10A rerep: induces DNA re-replication in MCF 10a normal breast cells; MCF 10A DNA re-replication, Hoechst nuclear intensity, 48 h; Potency, µM (titrated, usually from 46.1 µM), without a hit: at the top dose activity, positive = re-replication, hits mostly activators; actives 2.9% (n = 350,000); AID 624296; note: % of control where 0% means no effect; nearly all actives have a fitted effect of over 50% in size
p53 reactivator: re-activators of mutant p53; H1299 p53-A138V BP100-luciferase reporter, luminescence, 24 h; Potency, µM (titrated, usually from 92.2 µM), for inactives: at the highest dose activity change, positive = activation, usual class: activators; actives 0.063% (n = 320,000); AID 504706; note: % of control where 0% means no effect; nearly all actives have a fitted effect of over 45% in size
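p53-null H1299 cells stably carrying temperature-sensitive p53-A138V and a BP100-luciferase reporter were pinned with compounds (4-point, 1:5 series) and held 24 hrs at 37 deg C. Luminescence was read 10 min after detection reagent.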
SW480 rereplic: inducers of DNA re-replication in SW480 colon cancer cells; Potency, µM (doses to about 46.1 µM), inactives show at the highest dose re-replication activation, actives largely listed as activators; actives 1.8% (n = 340,000); SW480 DNA re-replication, Hoechst DNA content imaging, 48 h; AID 624297; note: % of control where 0% means no effect; nearly all actives have a fitted effect of over 55% in size
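Hoechst fluorescence of nuclei (405 nm excitation, 500-530 nm emission) measured by plate-scanning imager after 48 hr compound exposure at 37 C; re-replication scored as increased number of nuclei with elevated intensity.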
AT treatment: candidate therapy for ataxia-telangiectasia; F2112 A-T fibroblasts, KAP-1 phosphorylation AlphaLISA; neocarzinostatin DNA damage 30 min before lysis; Potency, µM (titrated, usually from 57.5 µM), for inactives: top-dose activation, hits mostly activators; actives 0.19% (n = 320,000); AID 485349; note: % of control where 0% means no effect; nearly all actives have a fitted effect of over 45% in size
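ATM-like activity read as KAP-1 phosphorylation via AlphaLISA donor/acceptor antibody pairs after lysis and 6 hr at 25C. Cells were ATM-null patient fibroblasts (F2112, hTERT), dosed 60 min, then exposed to the DSB inducer NCS for 30 min.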
ELG1 repair inh: inhibitors of ELG1-dependent DNA repair in HEK293T cells; HEK293T ELG1-luciferase reporter, luminescence, 16 h; DNA damage induced by 5-fluorouridine; Potency, µM (highest dose often 46.1 µM), without a hit: at the top dose activity change, negative = inhibition, actives largely listed as inhibitors; actives 2.3% (n = 330,000); AID 504467; note: % is set by controls: 0 for no effect and ±100 for the full control effect; nearly all actives have a fitted effect of over 55% in size
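HEK293T cells expressing luciferase-tagged ELG1 (2,000/well) received 5-Fluorouridine plus compound or DMSO for 16 hr at 37 °C. Luciferase was read by ONE-Glo luminescence after 30 min at room temperature.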
ELG1 genotoxic: induces genotoxicity in HEK293T cells with luciferase-tagged ELG1; HEK293T ELG1-luciferase reporter, luminescence, 16 h; Potency, µM (highest dose often 46 µM), for the others: at the top dose activity change, positive = activation, usual class: activators; actives 1.3% (n = 330,000); AID 504466; note: % of control where 0% means no effect; nearly all actives have a fitted effect of over 60% in size
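HEK293T cells expressing luciferase-tagged ELG1 were treated with compound or DMSO for 16 hr at 37°C. Luciferase activity was then read after 30 min with ONE-Glo at room temperature; rising signal flags genetic stress.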
An asterisk follows results filed as active; ? = inconclusive; · = no result shown; [ ] = dose if it differs, or a comment. Calls come from the whole dose curve; as a rule, active = well fitted curve in the direction sought with a large enough effect; inconclusive = small, poorly fitted or top-dose-only effect, or another doubt; inactive = no such curve, though single readings can be large; an effect the other way counts as inactive or inconclusive. Potency is the fitted concentration of half-maximal effect.

SMILES	MCF10A rerep	p53 reactivator	SW480 rereplic	AT treatment	ELG1 repair inh	ELG1 genotoxic
CCOC(=O)N1CCC(NC(=O)c2ccc3c(c2)N(Cc2ccc(C)cc2)CCS3)CC1	2%	2%	-1%	3%	?	0%
CCCn1nnc2ccccc2c1=O	-182%[0.0737 µM]	3%	-2%	-3%	?	-1%
CCn1cnc2sc(C(=O)Nc3ccc4c(c3)OCO4)c(C)c2c1=O	-1%	?	2%	-3%	?	8.9µM*
COc1cccc2c(=O)c(SC(F)(F)C(F)C(F)(F)F)c(C)[nH]c12 (stereo unspecified)	?	30%	16µM*	8%	1%	6%
ClCc1nc2ccccc2c2ccccc12	?	4%	18µM*	2%	?	-24%
COC(=O)[C@@]1(Cc2ccc(OC)cc2)[C@H]2c3cc(C(=O)N(C)C)n(C[C@H](O)CO)c3C[C@H]2CN1C(=O)c1ccccc1	0%	-3%	2%	·	5%	5%
COCCSc1nc2c(c(=O)[nH]c(=O)n2C)n1CCCc1ccccc1	1.5µM*	-2%	6%	-26%	?	2%
O=C(Nc1ncccc1O)c1ccc(OCC2CCCO2)cc1 (stereo unspecified)	0%	?	?	6%	?	1.2µM*
Nc1nc(Br)c2c(F)cccc2c1-c1ccccc1	?	-3%	7%	-6%	14%	0%
COc1ccccc1-n1c(N)c(C(=O)NCC2CCCO2)c2nc3ccccc3nc21 (stereo unspecified)	?	-3%	11µM*	16%	?	-9%
Nc1cc(S(=O)(=O)N2CCOCC2)ccc1Oc1cccc(Br)c1	17%	-3%	4%	4%	13%	0%
COc1ccc(C(=O)Nc2ccc(OCC(F)(F)C(F)F)c(C(F)(F)F)c2)cc1OC	14%	-14%	1%[9.22 µM]	-4%	-24%	-11%
CCOc1cc(N2CCOCC2)c(OCC)cc1NC(=O)[C@H](C)N1C(=O)C2CC=CCC2C1=O (stereo partly specified)	10%	-2%	8%	11%	2%	3%
CN(C/C=C/c1ccccc1)Cc1cccc2ccccc12	13%	-6%	-6%	40µM*	-6%	22%
O=C(Nc1ccc2c(c1)OCCO2)c1cc2ccccc2o1	1%	?	-10%	-5%	?	?
Cc1sc(NC(=O)CN2CCN(c3ccccn3)CC2)c(C#N)c1C	1%	-4%	8%	-2%	12µM*	-2%
O=C(c1ccccc1Cl)N1CCc2ccccc2C1	5%	10%	-7%	3%	?	1%
Cc1cc(SCc2ccccc2Cl)nc(=O)[nH]1	-10%	-6%	-2%	0%	3%	-3%
Cc1ccc(-n2nc3ccc(NC(=O)/C=C/c4ccco4)cc3n2)cc1	12µM*	16%	?	12%	?	?
O=C(NCC1CCCO1)C(Cc1ccccc1)N1C(=O)C2C3C=CC(C4CC34)C2C1=O (stereo unspecified)	15µM*	13%	?	-2%	3%	-7%
COc1ccc(NC(=O)c2cc(-c3ccco3)nc3ccccc23)cc1S(=O)(=O)N1CCOCC1	16%	-2%	-2%	5%	10µM*	-4%
Cc1cccc(CN2CCc3c([nH]c4ccccc34)C2CC(C)C)n1 (stereo unspecified)	18µM*	·	?	-5%	-3%	-5%
Cc1ccc(C)c(N2CCN(C(=O)c3ccc(Cn4c(=S)[nH]c5ccc(N6CCOCC6)cc5c4=O)cc3)CC2)c1	5.8µM*	9%	22%	-1%	21%	7%
CN(C)S(=O)(=O)c1ccc(C(=O)Nc2nc(-c3cccs3)cs2)cc1	?	-1%	13%	2%	12µM*	-19%
CCOc1ccc(C2C(C(=O)OC)=CN(C(C)c3ccccc3)C=C2C(=O)OC)cc1 (stereo unspecified)	16µM*	-7%	?	?	-11%	-3%
SMILES	MCF10A rerep	p53 reactivator	SW480 rereplic	AT treatment	ELG1 repair inh	ELG1 genotoxic
CCCCNc1c(-c2ccc(-c3cccc(Cl)c3)cc2)nc2ccc(Cl)cn12	12%	?	-16%	6%	?	7%
COc1cc(NC(=O)c2cccs2)c(OC)cc1NC(=O)CCC(=O)Nc1ccc(C)cc1	21µM*	-2%	?	1%	-7%	4%
O=C(CNc1ccc(F)cc1)N/N=C/C1CC=CCC1 (stereo unspecified)	2%	-1%	2%	-2%	?	4%
CC(C)(C)OC(=O)N(Cc1ccccc1)Cc1ccccc1OCc1cccc(NC(=O)c2ccccc2)c1	?	·	0%	·	·	·
COc1ccc(-n2cccc2C=O)cc1	-5%	-1%	-4%	3%	0%	3%
O=C(c1ccccc1)c1cc([N+](=O)[O-])ccc1N1CCCC1	?	-8%	11%	3%	12%	12%
Cc1ccc(C(=O)NCCNC(=O)COc2ccc(Cl)cc2)cn1	-1%	-4%	-10%	-1%	-4%	-1%
CC(C)[C@H](NC(=O)C1CCN(S(=O)(=O)c2ccccc2)CC1)C(=O)NCc1ccncc1	-2%	0%	2%	15%	7%	0%
CC1(C2CC2)NC(=O)N(CC(=O)N2CCN(S(=O)(=O)c3ccc(F)c(F)c3)CC2)C1=O (stereo unspecified)	-5%	3%	-6%	3%	14%	0%
O=C(Nc1nc2ccccc2[nH]1)c1cccc([N+](=O)[O-])c1	4%	-3%	12%	4%	?	9%
Cc1cc2c(c(=O)o1)C(c1ccc([N+](=O)[O-])o1)C(C#N)=C(N)O2 (stereo unspecified)	-21%	-2%	-23%	32µM*	?	1%
CC1(C)Oc2ccc3ccc(=O)oc3c2[C@@H](O)[C@H]1O	10%	15%	3%	-3%	26%	4%
CCS(=O)(=O)c1ccc(-c2csc(-c3ccccc3Cl)n2)c(Cl)c1Cl	4%	14%	-5%	-6%	6%	?
Cc1nn(-c2ccccc2)c2sc(C(=O)NC3CC3)cc12	12µM*	1%	2%	18%	-4%	13%
CC(=O)N1c2ccc(S(=O)(=O)NCC3CCC(C(=O)NCc4ccco4)CC3)cc2CC1C (stereo unspecified)	1%	-2%	-8%	-5%	22%	0%
Cc1cc(-n2c(C)cc(C(=O)COc3ccc(F)c(F)c3)c2C)no1	23%	?	-22%	-4%	13%	9%
CCc1ccc(C2C(C#N)=C(N)C(C#N)(C#N)C3=CCC(C(C)(C)C)CC32)cc1 (stereo unspecified)	15µM*	-32%	8.2µM*	25%	-14%	0%
COC(=O)[C@]1(C)N[C@H](CN(C)C(=O)c2ccc(F)cc2)[C@@H]2C(=O)N(C)C(=O)[C@@H]21	-29%	-7%	2%[9.22 µM]	17%	-1%	1%
CC(C)(C)N=C1NN=C(c2cc3ccccc3o2)CS1	?	?	12µM*	-6%	?	?

Bioassay records as filed in PubChem.
